# Bioassay records (PubChem BioAssay)
# CHT inh: inhibitors of human choline transporter CHT. B-score at 10 µM. High affinity choline transporter 1 (Homo sapiens), Q9GZV3. 310,000 tested, 0.86% active. CHT-expressing cells, membrane potential dye, choline response; active compounds read low;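 active = B-score over 3 SD under the library average, and starting fluorescence ratio not unusually high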;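 note: choline stimulus applied at its EC90 after an EC20 pre-addition; B-score computed on integrated fluorescence ratio after choline addition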
# Target sequence (Q9GZV3 whole entry, looked up): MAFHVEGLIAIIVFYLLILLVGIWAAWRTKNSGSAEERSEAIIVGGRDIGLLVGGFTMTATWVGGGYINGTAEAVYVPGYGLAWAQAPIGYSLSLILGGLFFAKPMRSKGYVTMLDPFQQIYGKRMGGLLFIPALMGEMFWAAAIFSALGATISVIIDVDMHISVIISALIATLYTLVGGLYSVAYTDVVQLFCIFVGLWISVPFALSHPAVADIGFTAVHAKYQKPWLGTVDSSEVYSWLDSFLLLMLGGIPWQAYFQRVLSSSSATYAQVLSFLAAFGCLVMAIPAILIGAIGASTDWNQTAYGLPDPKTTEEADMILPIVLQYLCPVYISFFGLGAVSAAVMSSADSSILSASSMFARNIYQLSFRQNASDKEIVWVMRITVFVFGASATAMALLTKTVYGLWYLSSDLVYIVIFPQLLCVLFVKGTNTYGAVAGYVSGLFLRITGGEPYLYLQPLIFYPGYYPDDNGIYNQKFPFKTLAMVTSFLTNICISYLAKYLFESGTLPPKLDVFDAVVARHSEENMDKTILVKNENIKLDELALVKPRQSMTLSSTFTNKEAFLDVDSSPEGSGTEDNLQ
# AI-2 QS mod: Vibrio harveyi AI-2 quorum sensing modulators, primary screen, JMH597 strain, luminescence/OD600 ratio; Vibrio harveyi JMH597 AI-2 luminescence/OD600 ratio, 9 h; active compounds read low; strain lacks LuxN and CqsS sensors; 0 = neutral-control median; activity change, % at 7.5 µM; 300,000 tested, 0.4% active; AID 2094, 2009; in the data active = activity change below about -75%, passing the limit was not always enough; inconclusive = no clear call, values can overlap the other calls;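 note: luminescence divided by OD600 gain over 9 h not by final OD600 alone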
# PREPL inhibitor: PREPL enzyme inhibitors, primary screen, biochemical, fluorescence polarization. Prolyl endopeptidase-like (Homo sapiens), Q4J6C6. inhibition, % at 5.96 µM. AID 2751, 2010. recombinant PREPL, fluorescence polarization activity-based probe. 320,000 tested, 0.68% active; in the data active = inhibition above about 43%;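 note: 0% = enzyme with DMSO and 100% = wells lacking enzyme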
# CHT PAM: CHT positive allosteric modulators, primary screen, cell-based, membrane potential dye, choline EC20; High affinity choline transporter 1 (Homo sapiens), Q9GZV3; CHT-expressing cells; active compounds read high; LV-AA mutant CHT in HEK293 cells; B-score at 10 µM; 310,000 tested, 0.49% active; AID 488977, 2010;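 active = initial fluorescence not abnormally high and integrated response B-score, plate-corrected, over 3 SD above library mean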
# ALR H2O2 inh: inhibitors of human ALR sulfhydryl oxidase, primary screen, biochemical, H2O2 detection, HRP-luminol luminescence, single point; FAD-linked sulfhydryl oxidase ALR (Homo sapiens), P55789; purified ALR, DTT oxidation; inhibition, % (test concentration not listed); 290,000 tested, 3.8% active;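 active = mean replicate inhibition above about 79%, with every replicate also reaching it, limit read from the data; inconclusive = only one of the two criteria met; inactive = mean below limit and not every replicate reaching it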
# CHT activ conf: CHT activators, confirmation, cell-based, membrane potential dye, duplicate | shares compounds with CHT PAM | CHT-expressing cells, membrane potential dye fluorescence (FDSS); % of choline EC20–EC90 response window; HEK293 expressing CHT LV-AA mutant; choline added at its EC20 | activation, % at 10 µM | 2,500 tested, 91% active | AID 504833, 2011;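 active = primary screen active, with duplicate mean activation above negative control mean plus 3 SD, cut at about 11% in these data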
# HEK293 MP dye: membrane potential response in parental HEK293 cells, counter-screen for CHT activator project, cell-based, membrane potential dye. shares compounds with CHT PAM. membrane potential dye fluorescence (FDSS); measured after EC20 choline addition. ratio readout change at 10 µM, hits read low. 2,500 tested, 62% active. AID 623908, 2012;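 active = duplicate-averaged ratio beyond 3 SD from buffer wells, up or down, though filed actives are nearly all decreases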
# * marks the source's active call; other numbers are inactive results; i = inactive; ? = inconclusive; . = not tested or not shown. Only some compounds are listed: those with a hit (about 5% of all), similar ones and a draw of the others.
SMILES,CHT inh,AI-2 QS mod,PREPL inhibitor,CHT PAM,ALR H2O2 inh,CHT activ conf,HEK293 MP dye
COc1ccc(CCN(Cc2cc3cc(C)c(C)cc3nc2Cl)C(=O)C2CC2)cc1,i,0,1,9.2*,10,-4,i
O=C(COC(=O)c1cc[n+]([O-])cc1)Nc1ccc([N+](=O)[O-])cc1Cl,i,7,-1,12*,-5,62*,-79*
COc1ccc(-c2cc(-c3ccccc3O)[nH]n2)cc1OC,i,10,26,i,.,.,.
COc1cc(-c2nnc(SCC(=O)N(Cc3ccccc3)C(C)(C)C)o2)cc(OC)c1OC,i,21,-6,7.9*,7,1,i
CCOc1ccc(-n2c(-c3ccccc3)c[n+]3c2CCC3)cc1,i,6,20,i,-15,43*,-30*
CCN(CC)CCNC(=O)c1cc2c(-c3ccc(Cl)cc3)nn(C)c2s1,i,6,-77,9.9*,.,33*,-21*
COc1cc(C2Nc3ccccc3NC3=C2C(=O)CC(C)(C)C3)cc(OC)c1OC (stereo unspecified),i,-1,12,i,75,.,.
COc1ccc(N2CC(C)Cn3c2nc2c3c(=O)n(Cc3ccc(F)cc3)c(=O)n2C)c(OC)c1 (stereo unspecified),i,19,6,i,-1,18*,i
CC(=O)c1cccc(Nc2nc(=O)c3cccnc3s2)c1,i,22,6,7*,-7,48*,-44*
COCCN(C(=S)Nc1ccc(OC)cc1)C(C)c1cccs1 (stereo unspecified),i,14,4,8.1*,-16,6,i
Cc1cnc(C(=O)Nc2cc(S(=O)(=O)N3CCOCC3)ccc2N2CCN(C)CC2)cn1,i,28,10,9.7*,.,51*,-57*
CC(C)CC(c1nnnn1C(C)(C)C)N1CCN(C2CCCC2)CC1 (stereo unspecified),i,29,-23,6.6*,14,15*,i
Cc1cc(NCCCn2ccnc2)n2nc(-c3ccc(Cl)cc3)cc2n1,i,1,-17,8.9*,97*,38*,-80*
CCCCN(CCCC)CP(=O)(c1ccccc1)c1ccccc1,i,7,12,8.9*,-10,31*,i
Cc1ccc2c(CN3CCN(CCO)CC3)cc(=O)oc2c1C,i,-13,19,8.9*,-3,54*,-59*
CSc1nnc(-c2ccccc2N=Cc2c(C)[nH]n(-c3ccc4ccccc4c3)c2=O)c(=O)[nH]1,i,27,14,8.3*,7,24*,i
CCOC(=O)/C(C#N)=C/c1c(N2CCN(C)CC2)nc2c(C)cccn2c1=O,i,7,.,i,-13,46*,-48*
COc1ccc(C2C3=C(CCCC3=O)Nc3nc(-c4cc(OC)c(OC)c(OC)c4)nn32)cc1OC (stereo unspecified),i,5,5,i,-3,.,.
CCOc1cc(CNc2nn[nH]n2)ccc1OCC(=O)NC(C)(C)C,i,3,5,i,-25,.,.
Cc1cccc(C)c1NS(=O)(=O)c1ccc(NC(=O)c2ccc(Cl)c([N+](=O)[O-])c2)cc1,i,-4,-5,i,-6,.,.
O=C(NCCc1c[nH]c2ccc(Cl)cc12)c1cccnc1,i,11,4,i,7,.,.
Oc1ccc(Nc2ccnc3cc(Cl)ccc23)cc1,i,8,21,i,28,.,.
O=C(N/N=C/c1cc([N+](=O)[O-])ccc1O)c1ccncc1,i,-91*,-3,i,-2,36*,-39*
CCCNC(=O)CN1C(=O)c2ccccc2Sc2ncccc21,i,19,4,i,-4,.,.
CCN(CC)CCn1c2ccc(F)cc2c2nc(C)sc21,i,25,-2,i,1,27*,-63*
SMILES,CHT inh,AI-2 QS mod,PREPL inhibitor,CHT PAM,ALR H2O2 inh,CHT activ conf,HEK293 MP dye
Cc1ccc(NC(=S)NC(=O)C2CCCCC2)c(Br)c1,.,.,6,.,1,.,.
O=C1C(Cl)=C(NCC2CCCO2)C(=O)N1c1ccccc1 (stereo unspecified),i,17,0,i,0,.,.
O=C(CSc1nc(O)cc(=O)[nH]1)N1c2ccccc2CCc2ccccc21,i,35,24,i,11,.,.
CCn1c(SCC(=O)Nc2nc(C)cs2)nnc1C(NC(=O)c1ccccc1Cl)C(C)C (stereo unspecified),i,12,3,i,0,.,.
COc1ccc(C(c2nnnn2Cc2cccs2)N2CCN(c3ccccc3F)CC2)cc1 (stereo unspecified),i,35,-6,i,-2,31*,i
C(=N\Nc1ccc2nncn2n1)/c1ccccn1,i,38,-4,i,31,24*,-54*
CCOC(=O)/C(C#N)=C\c1ccco1,i,21,1,i,-2,.,.
CCC(C)(C)C(=O)Nc1cccc(Cl)c1C,i,13,0,i,4,.,.
COCCNC(=O)c1ccc(N2CC3CC(C2)c2cccc(=O)n2C3)c(NC(=O)c2c(F)cccc2F)c1 (stereo unspecified),i,9,13,i,-4,.,.
CN(CC(=O)Nc1ccc(F)c(F)c1F)C(=O)c1cc(-c2ccncc2)nc2ccccc12,i,16,-21,i,.,40*,i
Cc1ccc(O)c(Nc2nc(-c3ccccc3)nc3ccccc23)c1,i,4,2,i,-2,.,.
COc1ccccc1C(CNC(=O)CNC(=O)c1ccccc1Cl)N1CCCC1 (stereo unspecified),.,.,6,.,-11,.,.
CCOC(=O)c1cnc2ccc(C)cc2c1N(C)Cc1ccccc1,i,3,13,i,-2,28*,i
COc1ccc(CN2C(=O)C(Cc3ccccc3)Nc3ncnc(N4CCc5ccccc5C4)c32)cc1 (stereo unspecified),i,32,-59,i,4,.,.
O=C(Nc1cccc(Cl)c1)Nc1nnc(CC2=CCCCC2)s1,i,8,0,i,-9,.,.
O=C1c2cccc3cccc(c23)C(=O)N1CC1CCN(CC(O)COCc2ccc3c(c2)OCO3)CC1 (stereo unspecified),i,8,24,i,-31,38*,-56*
